Experimental data published in PubChem BioAssay.
Measured potencies and affinities stand elsewhere. Active and inactive are the calls of the source.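 The calls were made as follows: active = fitted dose curve reaches 40% lysis signal rise at or below the highest valid concentration tested for that sample; inconclusive = flat fit between 30% and 70%, or poor curve fit; inactive = signal falls, stays flat within 30%, or no crossing.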

Test: C. neoformans lysis by adenylate kinase leakage – AK release luminescence, cherry-picks, dose response (AID 687000);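 also: luminescent detection of adenylate kinase leaking from lysed yeast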
Conditions: 4 h, 100% = twice the neutral-control signal; series mostly up to 15 µM

outcome, inactive:
COc1ccc(-c2cnc3c(c2)C(=O)N([C@@H](C)CO)C[C@H](C)[C@@H](CN(C)S(C)(=O)=O)O3)cc1
C[C@H]1CN([C@@H](C)CO)C(=O)c2cc(NC(=O)CCN3CCOCC3)ccc2O[C@@H]1CN(C)Cc1ccc(C(=O)O)cc1
Cc1cccc(C)c1NC(=O)C(CCc1ccccc1)N1CCN(C)CC1 (centres undefined)
O=C(NC1CCCC1)N1CCCCN2[C@H](CO)[C@@H](c3ccc(-c4cncnc4)cc3)[C@H]2C1
CO[C@@H]1CN(C)C(=O)c2ccc(NC(=O)Nc3ccccc3)cc2OC[C@H](C)N(C(C)=O)C[C@H]1C
CCc1ccc(NC(=O)C2NC(=O)CC2c2ccccc2)cc1 (centres undefined)
C[C@@H]1CN([C@@H](C)CO)C(=O)c2cccc(NC(=O)Nc3ccccc3)c2O[C@H]1CN(C)S(=O)(=O)c1cn(C)cn1
COCC(=O)NC[C@H]1N[C@H](CO)[C@@H]1c1ccc(C2=CCCC2)cc1
CO[C@H]1CN(C)C(=O)c2cc(NC(C)=O)ccc2OC[C@H](C)N(Cc2cccc(F)c2)C[C@@H]1C
C[C@@H]1CN([C@@H](C)CO)S(=O)(=O)c2ccc(C#C[C@@H](C)O)cc2O[C@@H]1CN(C)C(=O)C1CCCCC1
CCCN1C[C@H](C)[C@@H](OC)CN(C)C(=O)c2cc(NC(=O)c3cccc(F)c3)ccc2OC[C@H]1C
C[C@@H]1CCCCO[C@H](CN(C)C(=O)c2ccncc2)[C@H](C)CN([C@H](C)CO)C(=O)c2cc(NC(=O)CCC(F)(F)F)ccc2O1
C[C@H](CO)N1C[C@H](C)[C@@H](CN(C)S(C)(=O)=O)Oc2cc(C#Cc3ccccc3)ccc2S1(=O)=O
CC(C)NC(=O)Nc1ccc2c(c1)C(=O)N([C@@H](C)CO)C[C@@H](C)[C@H](CN(C)Cc1ccncc1)OCCCC[C@@H](C)O2
Cc1noc(C)c1S(=O)(=O)Nc1ccc2c(c1)CC(=O)N([C@@H](C)CO)C[C@H](C)[C@@H](CN(C)S(=O)(=O)c1cn(C)cn1)O2
O=C(C[C@@H]1CC[C@H]2[C@@H](COC[C@@H](O)CN2Cc2ccc(Cl)cc2)O1)NCc1cccc(F)c1
COc1ccc(NC(=O)Nc2ccc3c(c2)C(=O)N([C@@H](C)CO)C[C@@H](C)[C@H](CN(C)C(=O)Cc2ccccc2)OCCCC[C@H](C)O3)cc1
C[C@@H]1CN([C@H](C)CO)C(=O)Cc2cc(NC(=O)Nc3cccc4ccccc34)ccc2O[C@@H]1CN(C)Cc1ccc(C(=O)O)cc1
CC=Cc1ccc2n(c1=O)C[C@H]1[C@H](CO)[C@@H](C(=O)NCc3ccc4c(c3)OCO4)[C@@H]2N1C(=O)C1CC1 (mixture of isomers)
Cc1cccc(C)c1NC(=O)C(C)N1CCCCC1 (centres undefined)
COCC(=O)N1[C@H](C#N)[C@H](c2ccc(C#Cc3ccccc3F)cc2)[C@H]1CO
CCC(=O)N(C)C[C@H]1Oc2cc(C#CC(C)(C)O)ccc2S(=O)(=O)N([C@H](C)CO)C[C@@H]1C
CCCNC(=O)N1C[C@@H]2[C@H](c3ccccc31)[C@H](CO)N2Cc1ccc(OC)cc1
C[C@@H]1CN([C@@H](C)CO)C(=O)c2cc(NS(=O)(=O)c3ccc(F)cc3)ccc2O[C@@H](C)CCCCO[C@@H]1CN(C)Cc1ccc2c(c1)OCO2
C[C@H](CO)N1C[C@H](C)[C@@H](CN(C)C(=O)c2cccc(F)c2)Oc2cc(-c3cncnc3)ccc2S1(=O)=O
CO[C@H]1CN(C)C(=O)c2cc(NS(=O)(=O)c3ccc(C)cc3)ccc2OC[C@H](C)N(C)C[C@H]1C
COc1ccc(NC(=O)Nc2ccc3c(c2)C(=O)N([C@H](C)CO)C[C@@H](C)[C@@H](CN(C)C(=O)CCC(F)(F)F)OCCCC[C@H](C)O3)cc1
C=CCNC(=O)CN(c1ccc(F)cc1)S(=O)(=O)c1ccc(OC)cc1
COc1ccc(-n2ncc3c(SCC(=O)OC(C)C)ncnc32)cc1
COCC(=O)N1C[C@H](C)[C@H](OC)CN(C)C(=O)c2ccc(NC(=O)NC(C)C)cc2OC[C@@H]1C
COc1ccc(S(=O)(=O)N[C@@H]2C=C[C@@H](CC(=O)N3CCC(Cc4ccccc4)CC3)O[C@H]2CO)cc1
C/C=C/c1cnc2c(c1)C(=O)N([C@@H](C)CO)C[C@@H](C)[C@@H](CN(C)C(=O)C1CCCCC1)O2
CCC(C(=O)Nc1c(C)cc(C)cc1C)N1CCCCCC1 (centres undefined)
C[C@H]1CN([C@@H](C)CO)C(=O)Cc2cc(NC(=O)Nc3ccccc3)ccc2O[C@@H]1CN(C)C(=O)Nc1ccc2c(c1)OCO2
Cc1ccc(S(=O)(=O)Nc2ccc3c(c2)C(=O)N([C@@H](C)CO)C[C@@H](C)[C@@H](CN(C)S(=O)(=O)c2ccc(Cl)cc2)OCCCC[C@H](C)O3)cc1
CNC(=O)C[C@H]1CC[C@H]2[C@H](COc3ccc(NC(=O)Nc4ccccc4)cc3C(=O)N2C)O1
O=C(Nc1cccc(F)c1)N[C@H]1CC[C@@H](CCNS(=O)(=O)c2cccc(Cl)c2)O[C@@H]1CO
COc1ccc(S(=O)(=O)Nc2ccc3c(c2)C(=O)N([C@H](C)CO)C[C@@H](C)[C@@H](CN(C)C(=O)Nc2ccccc2)O3)cc1
C[C@@H]1CN([C@H](C)CO)C(=O)c2cccc(NC(=O)C3CC3)c2O[C@H]1CN(C)Cc1ccc(C(=O)O)cc1
